Sfp PPTase inh – blocks B. subtilis Sfp PPTase activity; Q9F4F7; Biochemical Sfp PPTase activity, qHTS; Potency, µM, most hits filed as inhibitors; actives 3.5% (n = 310,000); AID 1490;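 note: the enzyme is Sfp with the accession as filed and its product quenches rhodamine fluorescence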
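Compounds were incubated with enzyme (final 15 nM) for 15 min at room temperature before substrate addition started the reaction. Fluorescence at 525 nm excitation, 598 nm emission was recorded immediately and after 30 minutes.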
VDR inh – vitamin D3 receptor (human) inhibition | P11473 | VDR-SRC2-3 peptide fluorescence polarization, 2 h | Potency, µM, actives largely listed as inhibitors | actives 0.93% (n = 400,000) | AID 504847
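The screen uses fluorescence polarization to detect compounds that interfere with recruitment of the SRC2-3 coactivator peptide to VDR; plates are read after 2 h at room temperature.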
PLK1 PBD inh – PLK1 (human) polo-box domain binding inhibition. P53350. Plk1 PBD binding of FITC phosphopeptide, fluorescence polarization. Potency, µM, hits mostly inhibitors. actives 2.8% (n = 360,000). AID 720504; note: series mostly up to about 57 µM; nearly all actives have a fitted effect of over 65% in size
12-LOX inh – inhibitors of human 12S-lipoxygenase ALOX12; Potency, µM (titrated, usually from 108 µM), most hits filed as inhibitors; AID 1671190; actives 1.1% (n = 580,000); purified 12hLO, xylenol orange hydroperoxide absorbance
Target sequence (P18054 whole entry, looked up): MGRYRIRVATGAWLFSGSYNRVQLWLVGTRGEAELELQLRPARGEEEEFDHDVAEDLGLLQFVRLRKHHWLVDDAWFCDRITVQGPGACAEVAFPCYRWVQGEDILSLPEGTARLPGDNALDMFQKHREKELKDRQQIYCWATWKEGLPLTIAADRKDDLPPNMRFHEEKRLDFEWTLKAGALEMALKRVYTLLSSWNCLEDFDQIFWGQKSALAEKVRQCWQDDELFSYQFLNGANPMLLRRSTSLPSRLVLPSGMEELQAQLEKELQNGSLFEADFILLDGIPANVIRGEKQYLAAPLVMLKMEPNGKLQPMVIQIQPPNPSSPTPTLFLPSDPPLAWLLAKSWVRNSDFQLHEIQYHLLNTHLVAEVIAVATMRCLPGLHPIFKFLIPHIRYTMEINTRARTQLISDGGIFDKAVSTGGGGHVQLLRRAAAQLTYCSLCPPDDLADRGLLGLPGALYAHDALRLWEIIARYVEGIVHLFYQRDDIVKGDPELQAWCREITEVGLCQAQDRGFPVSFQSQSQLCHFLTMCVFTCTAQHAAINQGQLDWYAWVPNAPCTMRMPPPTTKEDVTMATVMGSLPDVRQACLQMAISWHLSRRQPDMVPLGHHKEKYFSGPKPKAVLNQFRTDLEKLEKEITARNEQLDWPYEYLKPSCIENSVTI
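Hydroperoxide product was detected by ferrous iron/xylenol orange as the 573 to 405 nm absorbance ratio. Arachidonic acid at 40 uM (final) was turned over for 30 min at room temperature by 150 nM human 12hLO, pH 7.0 Hepes buffer, after 15 min compound preincubation.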
A number is an active result; n = inactive; u = inconclusive; x = not tested or not shown. This is a sample that favours compounds with a hit; in the whole collection about 4.2% have one here. Calls come from the whole dose curve; as a rule, active = well fitted curve in the direction sought with a large enough effect; inconclusive = small, poorly fitted or top-dose-only effect, or another doubt; inactive = no such curve, though single readings can be large; an effect the other way counts as inactive or inconclusive.

SMILES	Sfp PPTase inh	VDR inh	PLK1 PBD inh	12-LOX inh
CN(C)CCC(=O)c1cccc(Br)c1	u	u	9.5µM	u
Cc1ccc(-n2sc3cc(F)ccc3c2=O)c(C)c1	x	x	3µM	0.4µM
CCC(=O)c1ccc(OCC(=O)Nc2ccccc2N2CCOCC2)cc1	x	n	n	n
CCN1C(=S)SC(=O)C1=C1C=C(C)N(CCOC)C(C)=C1	50.1µM	x	x	x
N#C/C(=N\Nc1ccc(S(=O)(=O)N2CCOCC2)cc1)C(N)=S	44.7µM	n	u	u
CCOC(=O)NC(Nc1sc2c(c1C(N)=O)CCCC2)(C(=O)OCC)C(F)(F)F (configuration not stated)	35µM	n	u	u
COc1ccc(CCNC(=O)c2cc(S(=O)(=O)N(C)c3ccccc3)ccc2Cl)cc1	n	u	15µM	n
Cc1cc(C2CCCCN2C(=O)Nc2cccc(-c3csc(C)n3)c2)no1 (configuration not stated)	x	x	x	n
COc1ccc(NC(=O)CSc2sc3c(O)cc(=O)[nH]c3c2C#N)c(OC)c1	u	n	u	n
Cc1cccc(CNC(=O)c2ccccc2NC(=O)C2=CSCCO2)c1	n	n	u	n
CC(C)(C)OC(=O)NCC1CCN(S(=O)(=O)Cc2ccccc2)CC1	n	n	n	n
Cc1ccc(SCc2nc3ccccc3n2CC(=O)Nc2ccccc2)cc1	50µM	n	n	n
CCN(CC)c1ccc(N=Cc2cc(Br)ccc2O)cc1	63µM	u	n	n
O=C1c2cccc3cccc(c23)C(=O)N1c1cccnc1	u	n	n	n
CCOc1ccc(OCCC(=O)N(CC(=O)Nc2ccccc2C(F)(F)F)Cc2ccco2)cc1	x	n	n	u
CC(=O)N1CN(Cc2ccccn2)Cc2c1sc1c2CCCC1	45µM	n	n	n
O=C(CSc1nccc(=O)[nH]1)Nc1ccc(S(=O)(=O)N2CCOCC2)cc1	n	n	u	n
Cn1c(-c2ccc(Br)cc2)cnc1NCc1ccc(C#N)cc1	n	n	n	2.5µM
O=C1C(Cc2ccccc2)Nc2ncnc(N3CCc4ccccc4C3)c2N1Cc1ccccc1 (configuration not stated)	x	n	42µM	x
c1ccc(CN2CCN(c3nc(-c4ccccc4)nc(-n4ccnc4)n3)CC2)cc1	32µM	n	n	x
COc1ccccc1CCc1nnc(CCC(=O)NC(C)Cc2cccc(C)n2)o1 (configuration not stated)	n	n	23.8µM	n
CCOC(=O)CC1Sc2ccccc2NC1=O (configuration not stated)	u	n	n	n
COc1cccc(C(=O)NC(=S)Nc2nnn(C)n2)c1	50.1µM	n	n	u
Fc1ccc(Nc2ccnc(-c3ccccc3C(F)(F)F)n2)cc1	n	44.7µM	x	u
COc1ccc(Cl)cc1NC(=O)CCCS(=O)(=O)c1nc(-c2ccc(OC)c(OC)c2)cc(C(F)(F)F)n1	x	u	x	n
SMILES	Sfp PPTase inh	VDR inh	PLK1 PBD inh	12-LOX inh
CC1=NNC(=O)C1C(c1ccc(Cl)cc1)C(C#N)C#N (configuration not stated)	n	79µM	21µM	n
O=C(CCC1CCCC1)N1CCC(N2CCN(c3ccccc3)CC2)CC1	n	n	n	n
CCOc1ccc(CNC(=O)c2ccccc2NC(=O)C2=CSCCO2)cc1	n	u	24µM	n
COc1cccc(-c2nc(NCc3cccnc3)ncc2C(=O)O)c1	x	x	x	n
COc1cc(/C=C2/C(=O)NN(c3ccc(C)c(Cl)c3)C2=O)cc([N+](=O)[O-])c1O	n	u	u	39.8µM
CCc1ccc2oc(=O)cc(-c3oc4ccccc4c3NC(=O)C3CC3)c2c1	x	x	x	7.94µM
CCCCOc1ccc(N(CC(=O)NC2CCCCC2)C(=O)c2snc(C(N)=O)c2N)cc1	n	u	34µM	n
O=C(c1ccc(F)cc1F)N1CCC(c2noc(-c3ccc(S(=O)(=O)N4CCCC4)cc3)n2)CC1	x	n	x	n
CCNC(=S)NNC(=S)NCC1CCCO1 (configuration not stated)	x	x	x	n
COc1ccc(C(=O)NC(=S)Nc2nnn(C)n2)cc1	56.2µM	n	u	u
CCC(Oc1ccccc1)C(=O)Nc1ccccc1N1CCCCC1 (configuration not stated)	n	n	n	n
COc1ccc(-c2csc(NC(=O)CSc3nc(C)cs3)n2)cc1	x	n	n	n
FC(F)(F)c1cnc(NNC(=S)Nc2ccc(Cl)cc2)c(Cl)c1	n	n	n	45µM
CC(C)=NOc1nc(N(C)C)nc(N2CCOCC2)n1	n	u	30µM	u
CCN(CC)c1ccc(/C=C2/C(=O)N(c3ccc([N+](=O)[O-])cc3)N=C2N2CCOCC2)cc1	n	x	x	x
CCOCCOC(=O)C1=C(C)Nc2ccc(C)cc2S1	u	89.1µM	u	u
COc1ccc(CCC(=O)NCCS(=O)(=O)N2CCN(c3ccc(OC)cc3)CC2)cc1	n	n	n	n
CC(C1CC1)N(Cc1ccccc1)C(=S)Nc1cccc(C(F)(F)F)c1 (configuration not stated)	n	n	29.9µM	u
COc1ccc(CCNC(=S)Nc2ccccc2)cc1	n	n	n	n
COc1ccc(N(CC(=O)N2CCN(c3ccc(F)cc3)CC2)S(=O)(=O)c2c(C)n[nH]c2C)cc1	n	n	n	n
Nc1c(Br)cc2oc(-c3ccccc3)nc2c1Br	n	n	n	n
CN(C)CCCn1c(SCC(=O)Nc2nc(-c3cccc(Br)c3)cs2)nc2ccccc2c1=O	45µM	n	n	n
CC(NC(=O)C1CCCC1)C1CC2CCC1C2 (configuration not stated)	n	n	n	n
CCOCCCNC(=O)Cn1cnc2c(cnn2-c2ccc(OC)cc2)c1=O	n	n	27µM	n
CCN(CC(=O)NCc1ccc(Cl)cc1)C(=O)/C=C/c1ccc(Cl)c([N+](=O)[O-])c1	79.4µM	n	n	n
SMILES	Sfp PPTase inh	VDR inh	PLK1 PBD inh	12-LOX inh
O=c1c(-c2ccc(Cl)cc2)[n+]([O-])c2ccccc2n1O	n	n	n	u
COc1ccc(C(=O)Nc2ccc(N3CCN(c4ccccc4)CC3)c(C(=O)O)c2)cc1	x	n	x	n
CCOc1ccc(Br)cc1S(=O)(=O)NCc1ccc(S(N)(=O)=O)cc1	n	n	n	n
CC1CCC(NC(=O)C2(C)Cc3ccccc3C(=O)N2Cc2ccc(Cl)cc2)CC1 (configuration not stated)	x	n	x	n
CC(C)Nc1nnc(SCc2ncc(-c3ccccc3)o2)s1	x	x	x	n
COc1ccc(OC)c(C2CC(c3c(-c4ccccc4)c4cc(Cl)ccc4[nH]c3=O)=NN2S(C)(=O)=O)c1 (configuration not stated)	44.7µM	n	n	n
CN1C(=S)SC(C)(C)C1N(O)C(=O)Nc1ccc(Cl)cc1 (configuration not stated)	n	n	n	n
OCCCCCCNC(=S)Nc1ccc(F)cc1	x	x	x	n
Cc1coc2cc3oc(=O)c(CC(=O)NCCc4ccccc4F)c(C)c3cc12	x	n	x	n
Cc1ccc(NC(=O)COC(=O)Cc2c(F)cccc2Cl)cc1S(=O)(=O)N1CCOCC1	x	n	n	n
Cc1ccccc1-n1c(-c2ccc(=O)[nH]n2)n[nH]c1=S	71µM	n	n	u
COc1ccc(CNCC(O)(c2ccc(F)cc2)c2ccc(F)cc2)cc1	n	n	n	n
Cc1ccc(O)c(Cc2cc(C)cc(Cc3cc(C)ccc3O)c2O)c1	x	x	n	n
CC(=O)c1ccc(NC(=S)Nc2ccc(N3CCOCC3)cc2)cc1	u	n	u	n
O=[N+]([O-])C(=C1Nc2ccccc2N1)C(Cl)=C(Cl)Cl	89µM	u	n	u
Fc1ccc(CNC(=S)NCc2ccc(Cl)c(Cl)c2)cc1	x	x	x	31.6µM
O=C(Cc1ccc([N+](=O)[O-])cc1)N/N=C/c1ccccc1F	n	n	n	n
Cc1ccc(N2C(=O)CC(Sc3nc4ccccc4o3)C2=O)cc1Cl (configuration not stated)	50.1µM	n	n	n
CC(C)(C)N(Cc1ccccc1)C(=O)COC(=O)CSc1ccc([N+](=O)[O-])cc1	x	n	12µM	n
COC(=O)/C(C#N)=C\c1ccc(OCc2ccccc2Cl)c(OC)c1	x	x	x	n
Cc1ccc(C)c(-c2csc(-c3cc4ccc(O)cc4oc3=O)n2)c1	x	x	x	n
